Assay outcomes as filed in PubChem.
Compounds with a hit are over-represented: about 4.6% of the library has one in this group of screens.
SKKanGAS inh – S. pyogenes SKKanGAS growth inhibitors in kanamycin, primary screen, streptokinase expression inhibitor project, SKKanGAS strain, BacTiter-Glo luminescence. 6 h. inhibition, % at 7.5 µM. hit rate 1.3% among 300,000. AID 1662, 2009;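 active = mean replicate score, as percent of positive control median, at least 50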;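 also: strain carries kanamycin resistance gene driven by streptokinase promoter and grows in 40 µg/ml kanamycin; loss of luminescence reflects streptokinase promoter inhibition or plain growth inhibition; 0% = median of DMSO wells and 100% = positive control at its reference dose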
NLRP3 yeast inh – NALP3 inflammasome inhibitors in reconstituted yeast, primary screen, luminescence, uHTS; Yeast reconstituted NLRP3/ASC/caspase-1, beta-gal luminescence, 24 h; hit rate 0.39% among 330,000; AID 2825, 2010; inhibition, % at 10 µM;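 active = inhibition of 50% or more; inactive = inhibition below 50%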;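 also: plate controls were induced DMSO wells for no effect and uninduced yeast grown without galactose for full effect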
tim23-1 inh – growth inhibitors of tim23-1 mutant yeast, primary screen, luminescence, uHTS; S. cerevisiae tim23-1 growth, BacTiter-Glo luminescence, 24 h; inhibition, % at 20 µM; hit rate 1.3% among 330,000;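 active = growth inhibition of the mutant yeast at or above 50%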;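 also: temperature-sensitive mutant grown at 25 °C; plate controls were DMSO-treated mutant yeast for no effect and medium wells lacking yeast for full effect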
TIM10 inh – growth inhibitors of isogenic TIM10 control yeast, primary screen, counter-screen for tim10-1 yeast inhibitor project, luminescence, uHTS; S. cerevisiae TIM10 strain growth, BacTiter-Glo luminescence, 24 h; AID 463195, 2010; hit rate 1.4% among 330,000; inhibition, % at 10 µM;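 active = inhibition of 40% or more at the single tested concentration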;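 also: wild-type TIM10 isogenic control strain grown at permissive 25 °C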
PfHsp90 set2 – growth inhibition of PfHsp90-expressing yeast, primary screen, antimalarial PfHsp90 inhibitor project, S. cerevisiae, BacTiter-Glo luminescence, single point, set 2 | hit rate 0.32% among 310,000 | BacTiter-Glo ATP, 48 h; yeast lacking PDR1 and PDR3 efflux regulators | inhibition, % at 9.4 µM;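 active = every replicate shows inhibition above about 80%, whatever the replicate mean, limit read from the data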;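 also: 0% = DMSO neutral controls and 100% = 20 µM radicicol positive controls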
tim10-1 inh – growth inhibitors of tim10-1 mutant yeast, primary screen, luminescence, uHTS | S. cerevisiae tim10-1 ts strain growth, BacTiter-Glo, 24 h | inhibition, % at 20 µM | hit rate 2.2% among 330,000 | AID 463190, 2010;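 active = inhibition of at least 40%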;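 also: mutant grown at 25 °C; 0% = DMSO wells with yeast and 100% = wells holding no yeast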
tim10-1 confirm – growth inhibitors of tim10-1 mutant yeast, confirmation, single concentration, luminescence, S. cerevisiae; inhibition, % at 20 µM; AID 463213, 2010; S. cerevisiae tim10-1 ts strain growth, BacTiter-Glo, 24 h; shares compounds with tim10-1 inh; hit rate 56% among 7,400;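 active = inhibition of yeast growth at or above a set limit in either of two repeat tests at 20 µM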;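 also: tim10-1 mutant grown at permissive 25 °C to find synthetic lethal compounds; 0% = DMSO yeast wells and 100% = medium wells without yeast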
tim10 confirm – growth inhibitors of wild-type TIM10 yeast, confirmation, counter-screen for tim10-1 synthetic lethality project, single concentration, luminescence, S. cerevisiae | shares compounds with TIM10 inh | S. cerevisiae tim10 strain growth, BacTiter-Glo luminescence, 24 h | inhibition, % at 10 µM | hit rate 63% among 4,600;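 active = inhibition of yeast growth at or above a set limit in either of two replicates at 10 µM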;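 also: this counterscreen used the strain with wild-type TIM10; 0% = yeast with DMSO and 100% = medium wells lacking yeast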
Starred values were filed as active, the others as inactive; / = not tested or not shown.

SMILES | SKKanGAS inh | NLRP3 yeast inh | tim23-1 inh | TIM10 inh | PfHsp90 set2 | tim10-1 inh | tim10-1 confirm | others
O=C(COc1ccc2ccccc2c1)Nc1ccc(S(=O)(=O)N2CCCCCC2)cc1 | 8 | 1 | 14 | 46* | -11 | 41* | 37* | tim10 confirm=-11
CN(C)Cc1c(O)ccc2c(=O)c(-c3ccccc3Cl)c(C(F)(F)F)oc12 | 3 | 16 | 14 | 15 | 1 | 7 | /
Cc1cccc(C)c1NC(=O)c1ccc([N+](=O)[O-])s1 | 2 | -11 | -83 | 59* | -33 | 66* | 54* | tim10 confirm=53*
c1ccc(CNc2nc(-c3cccnc3)nc3ccccc23)cc1 | -3 | 20 | 39 | -27 | -1 | 26 | /
COc1cc(NC(=O)C2CCN(S(=O)(=O)c3ccc4[nH]c(=O)oc4c3)CC2)cc(OC)c1 | 4 | 2 | -8 | 6 | 2 | 1 | /
O=C1c2cccc3c([N+](=O)[O-])ccc(c23)C(=O)N1c1ccc(Cl)cn1 | 9 | -8 | 2 | 74* | 4 | 77* | 66* | tim10 confirm=89*
Cc1ccnc(NC(=O)c2ccc([N+](=O)[O-])s2)c1 | 5 | 3 | 34 | 69* | 0 | 75* | 72* | tim10 confirm=80*
CNC(=S)N/N=C(\C)c1ccc2c(c1)OCCO2 | -4 | 9 | 10 | 19 | -14 | 16 | /
O=c1c2ccc([N+](=O)[O-])cc2ncn1Cc1ccccc1C(F)(F)F | 4 | 3 | -3 | 16 | / | 27 | /
Nc1c(C(=O)NCCc2ccc(Cl)cc2)sc2ccc(S(=O)(=O)N3CCCCC3)cc12 | 42 | 17 | 41 | 44* | / | 43* | 35* | tim10 confirm=28
Cc1scc(-c2n[nH]c(=S)n2C(C)c2ccccc2)c1C (stereo not drawn) | 4 | 31 | 37 | 43* | -8 | 42* | 29 | tim10 confirm=10
COc1cccc(CC(NC(C)=O)C(=O)NC2CCN(C(=O)Nc3ccc(C)cc3)CC2)c1 (stereo not drawn) | -2 | -3 | 8 | 7 | 8 | -3 | /
O=C(c1ccc(-c2ccc([N+](=O)[O-])cc2)o1)N1CCCCC1 | -5 | -18 | 33 | 40* | 15 | 54* | 46* | tim10 confirm=25
O=C(CCNc1ccc(Cc2ccncc2)cc1)c1ccc([N+](=O)[O-])cc1 | 0 | 12 | 40 | 62* | 19 | 49* | 37* | tim10 confirm=41*
O=C(O)CNC(=S)N(Cc1ccccc1)Cc1ccccc1F | -1 | 11 | 9 | -8 | -6 | 1 | /
Cc1cc(C)n(CCC(=O)N/N=C/c2ccc(O)cc2)n1 | -11 | 7 | 8 | -12 | -1 | 16 | /
COc1ccc(C(=O)NC(=S)N(Cc2ccccc2)Cc2ccccc2)cc1 | 96* | 22 | 17 | 48* | -67 | 47* | 35* | tim10 confirm=39*
Cc1ccc(-c2nn(-c3ccccc3)c3[nH]c(=O)c(CNCc4ccccc4)cc23)cc1 | 33 | 25 | 47 | 43* | 11 | 52* | 47* | tim10 confirm=42*
O=C(/C=C/c1cc2ccccc2o1)c1ccccc1O | -8 | 13 | 48 | 58* | -6 | 41* | 49* | tim10 confirm=58*
Cc1nc2ccccc2c2oc(C(=O)NCCCN3CC(C)CC(C)C3)cc12 (stereo not drawn) | 7 | 12 | -10 | -4 | 18 | -8 | /
CCc1ccc(OC)c(S(=O)(=O)NCc2cccs2)c1 | / | 0 | 21 | 5 | -1 | 8 | /
CC(=O)/C(=N\Nc1ccccc1)Sc1nnc(-c2ccccc2)n1-c1ccccc1 | -1 | 19 | 25 | 46* | 18 | 44* | 29 | tim10 confirm=4
COc1ccc(C2=CC(=O)C=CC2=O)cc1 | 5 | / | / | / | / | / | /
O=[N+]([O-])c1ccc(CSCc2ccc([N+](=O)[O-])cc2)cc1 | / | / | / | / | 3 | / | /
COc1ccc(Cn2c(SCc3ccc(C)cc3)nc3cc(OC)c(OC)cc3c2=N)cc1Cl | 102* | 19 | 42 | 62* | 41 | 90* | 87* | tim10 confirm=-6
SMILES | SKKanGAS inh | NLRP3 yeast inh | tim23-1 inh | TIM10 inh | PfHsp90 set2 | tim10-1 inh | tim10-1 confirm | others
CC(=O)Nc1ccc(N=Cc2c(O)c3ccccc3oc2=O)cc1 | 1 | 4 | -5 | -11 | -12 | 6 | /
O=C(NCCO)c1cc2c([nH]c3ccccc32)c(-c2ccc(F)cc2)n1 | 21 | 7 | 34 | 29 | -10 | 29 | /
Cc1cc(C(=O)O/N=C(\N)c2ccncc2)ccc1[N+](=O)[O-] | 5 | -51 | 11 | 4 | 0 | 13 | /
Cc1cccc(NC(=S)NNC(=O)c2cc3c(s2)CCC(C)C3)c1C (stereo not drawn) | -6 | -5 | 30 | 51* | -14 | 59* | 39* | tim10 confirm=32*
Cc1ccc(Cl)cc1NC(=S)NCCCSC1CCCCC1 | 7 | 12 | 39 | 42* | -4 | 42* | 26 | tim10 confirm=13
O=C(O)CCNC(=O)C12CC3CC(CC(C3)C1)C2 | -4 | 6 | 5 | -7 | -15 | -2 | /
O=C(NC(=S)NNC(=O)c1ccccc1O)c1ccc([N+](=O)[O-])cc1 | 16 | 24 | -10 | 3 | 9 | -4 | /
CC(=O)OC1CCC2(C)C(=CCC3C2CCC2(C)C3CC3OC4(CCC(C)CN4)C(C)C32)C1 (stereo not drawn) | -3 | 2 | 42 | 44* | 11 | 41* | 34* | tim10 confirm=22
CC1CCN(C(=S)c2cn(Cc3ccccc3F)c3ccccc23)CC1 | 19 | 9 | 22 | 42* | -73 | 43* | 32* | tim10 confirm=23
CCCCOC(=O)CCn1c(=S)oc2ccccc21 | 1 | 22 | 25 | 10 | -11 | 11 | /
O=c1c2cc(F)ccc2sn1-c1ccccc1 | / | 18 | 38 | 47* | -7 | 45* | 56* | tim10 confirm=77*
CC(OC(=O)Cn1[nH]c(=O)c2ccccc2c1=O)C(=O)NC1(C#N)CCCCC1 (stereo not drawn) | -3 | 20 | 21 | 6 | -35 | 17 | /
CSCc1c(C(=O)NC2CCCc3ccccc32)oc2ccccc12 (stereo not drawn) | 11 | 16 | 24 | 41* | -1 | 50* | 33* | tim10 confirm=-2
CN(C)c1ccc(/C=N/n2c(-c3ccccc3Br)n[nH]c2=S)cc1 | 5 | 6 | 44 | 41* | 41 | 42* | 24 | tim10 confirm=24
